# Most compounds without a hit are left out; they make up all but 10% or so of the library.
# VDR inh = Inhibitors of the vitamin D receptor (VDR): qHTS; Vitamin D3 receptor (Homo sapiens), P11473; VDR-SRC2-3 peptide fluorescence polarization, 2 h; Potency, µM, inactives show max response, negative = inhibition, actives largely listed as inhibitors; hit rate 0.93% among 400,000; further: potency means the concentration at half of the fitted maximal effect
#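 Signal is fluorescence polarization, reporting how far test compounds block the interaction of VDR with the SRC2-3 coregulator peptide after a 2 h room-temperature incubation.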
# G9a block = qHTS Assay for Inhibitors of Histone Lysine Methyltransferase G9a. G9a H3K9 monomethylation, AlphaScreen, 2 h. Potency, µM (series often up to 102 µM), inactives show at the top dose activity, negative = inhibition, actives largely listed as inhibitors. hit rate 8.8% among 350,000; further: potency means the concentration at half of the fitted maximal effect; nearly all actives have a fitted effect of over 75% in size
#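 AlphaScreen detection with an anti-monomethyl H3K9 antibody quantified product after a 2 h room-temperature reaction containing 500 nM biotinylated H3K9 peptide, 20 µM SAM and 20 nM enzyme, which had been preincubated 15 min with compound.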
# PLK1 PBD block = qHTS for Inhibitors of PLK1-PDB (polo-like kinase 1 - polo-box domain): Primary Screen; Serine/threonine-protein kinase PLK1 (Homo sapiens), P53350; Plk1 PBD binding of FITC phosphopeptide, fluorescence polarization; Potency, µM, inactives show max response, negative = inhibition, most hits filed as inhibitors; hit rate 2.8% among 360,000; further: potency means the concentration at half of the fitted maximal effect; series mostly up to about 57 µM; nearly all actives have a fitted effect of over 65% in size
# Target sequence (P53350 whole entry, looked up, the tested form may be a part): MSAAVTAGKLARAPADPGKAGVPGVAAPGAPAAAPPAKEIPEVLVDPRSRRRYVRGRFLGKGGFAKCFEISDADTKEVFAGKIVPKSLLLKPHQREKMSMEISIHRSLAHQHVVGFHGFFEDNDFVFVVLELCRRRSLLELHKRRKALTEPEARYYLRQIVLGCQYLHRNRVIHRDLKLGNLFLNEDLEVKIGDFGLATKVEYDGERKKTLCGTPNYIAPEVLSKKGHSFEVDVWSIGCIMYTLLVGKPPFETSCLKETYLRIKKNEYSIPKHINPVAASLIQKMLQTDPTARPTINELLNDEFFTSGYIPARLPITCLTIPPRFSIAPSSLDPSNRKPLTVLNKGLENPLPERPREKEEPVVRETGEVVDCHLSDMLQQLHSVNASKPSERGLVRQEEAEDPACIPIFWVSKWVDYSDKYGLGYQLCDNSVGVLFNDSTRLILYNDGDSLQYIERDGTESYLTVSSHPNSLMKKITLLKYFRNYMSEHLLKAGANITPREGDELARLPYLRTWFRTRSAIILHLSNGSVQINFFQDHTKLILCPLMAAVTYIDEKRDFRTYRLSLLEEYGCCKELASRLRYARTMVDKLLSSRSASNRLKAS
# Sfp inh = qHTS Assay for Inhibitors of Bacillus subtilis Sfp phosphopantetheinyl transferase (PPTase). 4'-phosphopantetheinyl transferase ffp (Bacillus subtilis), Q9F4F7. Biochemical Sfp PPTase activity, qHTS. Potency, µM, for the others: largest response in the series, negative = inhibition, usual class: inhibitors. hit rate 3.5% among 310,000. AID 1490, 2009;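 further: the enzyme is Sfp with the accession as filed and its product quenches rhodamine fluorescence; potency means the concentration at half of the fitted maximal effect; 0% = enzyme reaction without inhibitor and -100% = no enzyme wells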
#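 Fluorescence-quenching assay: 15 nM Sfp-PPTase preincubated 15 min at room temperature with compound, then 5 uM rhodamine-CoA and 12.5 uM BHQ-2-labelled YbbR peptide added. Fluorescence (ex 525/em 598 nm) read at start and after 30 min; difference gives rate.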
# CCT modulator = High-Throughput Screening for Modulators of Cytosolic Chaperonin Activity. purified chaperonin ATPase assay, HTRF ADP detection, 30 min. activity change, % (test concentration not listed), hits read low. hit rate 0.3% among 360,000. AID 651819, 2012; in the data active means activity change below about -30%
#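 TRiC (40 or 20 nM final, by batch activity) in 30 mM Tris pH 7.4, 100 mM KCl, 5 mM MgCl2, 1 mM DTT was treated with compound at 76 uM single dose, then 10 uM ATP, 30 min at 37 °C. ADP was read by HTRF Transcreener.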
# MmCpn inh = Inhibitors of TCP-1 ring complex (TRiC) of Methanococcus maripaludis (MmCpn): qHTS. Chaperonin Mm-Cpn (Methanococcus maripaludis). purified Mm-Cpn ATPase, ADP Transcreener TR-FRET. Potency, µM (highest dose often 76.9 µM), inactives show at the highest dose activity, negative = inhibition, actives largely listed as inhibitors. hit rate 0.031% among 330,000; further: potency means the concentration at half of the fitted maximal effect; nearly all actives have a fitted effect of over 80% in size
#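 ATP (10 uM final) was added to archaeal chaperonin (25 nM final) after 10 min exposure to test compound at 37°C; after 30 min further incubation, ADP was detected by competitive TR-FRET.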
# Starred values were filed as active, the others as inactive; ? = inconclusive; nt = no result shown; ! = not active in a repeat; [ ] = remark or other dose. Unless noted, the call rests on the fitted dose curve; in most records, active means well fitted curve in the direction sought with a large enough effect; inconclusive means small, poorly fitted or top-dose-only effect, or another doubt; inactive means no such curve, though single readings can be large; an effect the other way counts as inactive or inconclusive. Unless noted, on the % scale 0 is the no-effect control and ±100 the full control effect.
SMILES,VDR inh,G9a block,PLK1 PBD block,Sfp inh,CCT modulator,MmCpn inh
NC(N)=N/N=C/c1ccc(N(c2ccccc2)c2ccccc2)cc1,-7%,-6%[2.33 µM],-4%,40µM*,-9,-2%
O=C(O)CP(=O)(O)c1ccc(Cl)cc1,7%,50µM*,-7%,?,0,0%
Cn1cccc1/C=C1\C(=O)NC(=O)N(Cc2ccco2)C1=O,-29%,?,24µM*,-20%,-2,2%
CCOc1ccc2nc(NC(=O)c3cccn(Cc4ccc(Cl)cc4)c3=O)sc2c1,-6%,-6%[59 µM],nt,nt,nt,nt
O=C(NCc1ccc(Cl)cc1)C1CCCN(C(=O)c2cnn(-c3ccc(F)cc3)c2-n2cccc2)C1 (configuration not stated),-2%,?,nt,nt,nt,nt
CC1(C)N(O)C2CCCCC2N1O (configuration not stated),8%,8.9µM*,-2%,56µM*,-3,-1%
Cc1ccc(/C=C2\C(=O)NC(=O)N(Cc3ccccc3Cl)C2=O)o1,105%,13µM*,0.84µM*,71µM*,-3,1%
Cc1noc(C)c1C(=O)N1CCC[C@@]2(CCN(CC(C)C)C2)C1,7%,0%[12.7 µM],nt,24%,nt,nt
NCC(CP(=O)(O)O)c1ccc(Cl)cc1 (configuration not stated),-11%,4%[59 µM],nt,7%,nt,nt
CCN(CC(=O)Nc1ccccc1C(F)(F)F)C(=O)Cn1c(=O)cnc2ccccc21,-6%,?,-13%,nt,-2,-3%
CCCN(CCC)[C@H]1CCc2c(F)ccc(O)c2C1,-2%,50µM*,nt,nt,nt,nt
O=[As]O[As]=O (configuration not stated),7%,26%[59 µM],nt,23%,nt,nt
O=C(COc1ccc(Cl)cc1)N1CCN(Cc2ccc([N+](=O)[O-])cc2)CC1,-7%,2.5µM*,-9%,?,0,-3%
CC12CCCCC1(O)[N+](=O)C1=C(CCCC1)N2[O-] (configuration not stated),-2%,?,-10%,?,-3,1%
CCOC(=O)c1ccc(NC(=O)c2cccn(Cc3ccccc3F)c2=O)cc1,4%,17%[59 µM],nt,nt,nt,nt
Nc1nc(O)c(-c2ccccc2)o1,4%,-5%[12.7 µM],nt,-10%,nt,nt
CN1C(=O)C(=Cc2ccc(Sc3ccccc3)o2)C(=O)N(C)C1=O,?,8.9µM*,?,6%,-2,1%
CC(=O)OCC1=C[C@H]2[C@@H]3C(C)(C)[C@]3(OC(=O)Cc3ccccc3)C[C@@H](C)[C@]2(O)[C@@H]2C=C(C)C(=O)[C@@]2(O)C1,-2%,nt,nt,15%,nt,nt
N#Cc1c(/N=C/c2c(O)n(Cc3ccco3)c(=O)[nH]c2=O)sc2c1CCCC2,79µM*,-16%[0.0925 µM],24µM*,79µM*,-6,?
O=C(Nc1ccccc1-c1ccc(Cl)cc1)c1cccnc1Cl,1%,nt,nt,14%,nt,nt
O=c1[nH]c(O)c(N=Nc2cc([N+](=O)[O-])ccc2O)c(=O)[nH]1,17%,45µM*,2%,5%,1,-21%
COC(=O)C1=CO[C@@H](C)[C@@H]2CN3CCc4c([nH]c5cc(OC)ccc45)[C@@H]3C[C@H]12,79µM*,nt,nt,-3%,nt,nt
Cc1ccc(N2C(=O)/C(=C/c3ccc(CN(CCC#N)S(C)(=O)=O)o3)C(=O)NC2=S)cc1C,nt,8.9µM*,nt,22µM*,nt,-16%
CC(C)C[C@H]1C(=O)N2CCC[C@H]2[C@]2(O)O[C@](NC(=O)[C@@H]3C=C4c5cccc6[nH]cc(c56)C[C@H]4N(C)C3)(C(C)C)C(=O)N12,79µM*,6.3µM*,?,nt,-3,-4%
COc1ccc(CC2C(=O)NC(=O)N(c3ccccc3)C2=O)c(OC)c1 (configuration not stated),4%,?,-14%,89µM*,-1,1%
SMILES,VDR inh,G9a block,PLK1 PBD block,Sfp inh,CCT modulator,MmCpn inh
CC(C)CCNC(=O)c1c(N)n(Cc2ccc3c(c2)OCO3)c2nc3ccccc3nc12,89µM*,-48%,1%,-11%,1,-10%
O[C@@H]1[C@H](O)[C@H]2[C@@H](O)CCN2C[C@@H]1O,26%,nt,nt,-16%,nt,nt
C=Cn1ccnc1P(=S)(c1nccn1C=C)C1CCCCC1,3%,-45%[59 µM],-6%,-2%,-77*,-1%
O=C(Oc1ccc(Cl)cc1)N1CCOCC1,79µM*,nt,11µM*,6%,-2,0%
CC(=O)C1CCC2C3CCC4=CC(=O)CC[C@@]4(C)C3CC[C@]12C (some centres not stated),45µM*,-21%[2.33 µM],nt,-15%,nt,nt
COc1ccc(C)cc1NC(=O)N(Cc1ccc2c(c1)OCO2)C1CCN(Cc2ccccc2)CC1,6%,?,nt,nt,nt,nt
CC1=Nc2ccccc2/C1=C/c1c(O)[nH]c(=O)[nH]c1=O,6%,79µM*,?,0%,-2,-2%
CCCNC(=O)c1c(N)n(Cc2ccco2)c2nc3ccccc3nc12,?,?,?,?,-2,-3%
CC(=O)N1CCN(c2ccc(OC[C@H]3CO[C@](Cn4ccnc4)(c4ccc(Cl)cc4Cl)O3)cc2)CC1,-1%,10µM*,-21%,-22%,-2,4%
CN1CCC[C@H]1c1cccnc1,-3%,14µM*!,0%,15%,-1,-1%
CCCCC/C=C\C/C=C\C/C=C\C/C=C\CCCC(=O)NCCc1ccc(O)c(O)c1,40µM*!,11µM*,nt,45µM*!,nt,nt
O=C(COC(=O)Cc1ccccc1)Nc1cc(S(=O)(=O)N2CCCCC2)ccc1Cl,-13%,-45%,-1%,nt,-1,0%
CCn1ccnc1CN1CCCC(C(=O)c2ccc(OC)cc2OC)C1 (configuration not stated),12%,7%,-6%,0%,-2,1%
Cc1cc(OCC(=O)N[C@H](C(=O)O)c2ccccc2)c2c3c(c(=O)oc2c1)CCC3,-11%,79µM*,-12%,27%,-2,2%
CCOc1cc(CNCCc2cccc(F)c2)ccc1OC,5%,22µM*,-13%,-9%,2,2%
Fc1ccc2c(c1)nnn2C1CCN(Cc2nnnn2CCc2ccccc2)CC1,6%,50µM*,0%,-7%,1,-3%
CO/C1=C\C(C)=C\[C@@H](C)[C@@H](O)[C@@H](C)C/C(C)=C/C=C\[C@H](OC)C([C@@H](C)[C@@H](O)[C@H](C)[C@@]2(O)C[C@@H](O)[C@H](C)C(C(C)C)O2)OC1=O (some centres not stated),2%,12%[2.33 µM],nt,34%,nt,nt
C=Cn1ccnc1P(=S)(c1nccn1C=C)c1nccn1C=C,25%,-33%[59 µM],-10%,-18%,0,0%
Cc1ccc(S(=O)(=O)Oc2ccccc2C=C2C(=O)N(C)C(=O)N(C)C2=O)cc1,?,nt,6.7µM*,79µM*,-2,-2%
